This is one part of a sample in which hits are shown more often than they occur.
nsP2pro primary = Primary qHTS for inhibitors of NSP2Pro chikungunya virus (CHIKV) | Polyprotein P1234 (Chikungunya virus (strain S27-African prototype)), Q8JUX6 | FRET peptide cleavage, nsP2pro, fluorescence 1 h | Potency, µM (series often up to 24.9 µM), without a hit: top-dose activity change, negative = inhibition, most hits filed as inhibitors | actives 1.1% (n = 31,000) | AID 1964107, 2024; also: nearly all actives have a fitted effect of over 60% in size
Target sequence (Q8JUX6 whole entry, looked up): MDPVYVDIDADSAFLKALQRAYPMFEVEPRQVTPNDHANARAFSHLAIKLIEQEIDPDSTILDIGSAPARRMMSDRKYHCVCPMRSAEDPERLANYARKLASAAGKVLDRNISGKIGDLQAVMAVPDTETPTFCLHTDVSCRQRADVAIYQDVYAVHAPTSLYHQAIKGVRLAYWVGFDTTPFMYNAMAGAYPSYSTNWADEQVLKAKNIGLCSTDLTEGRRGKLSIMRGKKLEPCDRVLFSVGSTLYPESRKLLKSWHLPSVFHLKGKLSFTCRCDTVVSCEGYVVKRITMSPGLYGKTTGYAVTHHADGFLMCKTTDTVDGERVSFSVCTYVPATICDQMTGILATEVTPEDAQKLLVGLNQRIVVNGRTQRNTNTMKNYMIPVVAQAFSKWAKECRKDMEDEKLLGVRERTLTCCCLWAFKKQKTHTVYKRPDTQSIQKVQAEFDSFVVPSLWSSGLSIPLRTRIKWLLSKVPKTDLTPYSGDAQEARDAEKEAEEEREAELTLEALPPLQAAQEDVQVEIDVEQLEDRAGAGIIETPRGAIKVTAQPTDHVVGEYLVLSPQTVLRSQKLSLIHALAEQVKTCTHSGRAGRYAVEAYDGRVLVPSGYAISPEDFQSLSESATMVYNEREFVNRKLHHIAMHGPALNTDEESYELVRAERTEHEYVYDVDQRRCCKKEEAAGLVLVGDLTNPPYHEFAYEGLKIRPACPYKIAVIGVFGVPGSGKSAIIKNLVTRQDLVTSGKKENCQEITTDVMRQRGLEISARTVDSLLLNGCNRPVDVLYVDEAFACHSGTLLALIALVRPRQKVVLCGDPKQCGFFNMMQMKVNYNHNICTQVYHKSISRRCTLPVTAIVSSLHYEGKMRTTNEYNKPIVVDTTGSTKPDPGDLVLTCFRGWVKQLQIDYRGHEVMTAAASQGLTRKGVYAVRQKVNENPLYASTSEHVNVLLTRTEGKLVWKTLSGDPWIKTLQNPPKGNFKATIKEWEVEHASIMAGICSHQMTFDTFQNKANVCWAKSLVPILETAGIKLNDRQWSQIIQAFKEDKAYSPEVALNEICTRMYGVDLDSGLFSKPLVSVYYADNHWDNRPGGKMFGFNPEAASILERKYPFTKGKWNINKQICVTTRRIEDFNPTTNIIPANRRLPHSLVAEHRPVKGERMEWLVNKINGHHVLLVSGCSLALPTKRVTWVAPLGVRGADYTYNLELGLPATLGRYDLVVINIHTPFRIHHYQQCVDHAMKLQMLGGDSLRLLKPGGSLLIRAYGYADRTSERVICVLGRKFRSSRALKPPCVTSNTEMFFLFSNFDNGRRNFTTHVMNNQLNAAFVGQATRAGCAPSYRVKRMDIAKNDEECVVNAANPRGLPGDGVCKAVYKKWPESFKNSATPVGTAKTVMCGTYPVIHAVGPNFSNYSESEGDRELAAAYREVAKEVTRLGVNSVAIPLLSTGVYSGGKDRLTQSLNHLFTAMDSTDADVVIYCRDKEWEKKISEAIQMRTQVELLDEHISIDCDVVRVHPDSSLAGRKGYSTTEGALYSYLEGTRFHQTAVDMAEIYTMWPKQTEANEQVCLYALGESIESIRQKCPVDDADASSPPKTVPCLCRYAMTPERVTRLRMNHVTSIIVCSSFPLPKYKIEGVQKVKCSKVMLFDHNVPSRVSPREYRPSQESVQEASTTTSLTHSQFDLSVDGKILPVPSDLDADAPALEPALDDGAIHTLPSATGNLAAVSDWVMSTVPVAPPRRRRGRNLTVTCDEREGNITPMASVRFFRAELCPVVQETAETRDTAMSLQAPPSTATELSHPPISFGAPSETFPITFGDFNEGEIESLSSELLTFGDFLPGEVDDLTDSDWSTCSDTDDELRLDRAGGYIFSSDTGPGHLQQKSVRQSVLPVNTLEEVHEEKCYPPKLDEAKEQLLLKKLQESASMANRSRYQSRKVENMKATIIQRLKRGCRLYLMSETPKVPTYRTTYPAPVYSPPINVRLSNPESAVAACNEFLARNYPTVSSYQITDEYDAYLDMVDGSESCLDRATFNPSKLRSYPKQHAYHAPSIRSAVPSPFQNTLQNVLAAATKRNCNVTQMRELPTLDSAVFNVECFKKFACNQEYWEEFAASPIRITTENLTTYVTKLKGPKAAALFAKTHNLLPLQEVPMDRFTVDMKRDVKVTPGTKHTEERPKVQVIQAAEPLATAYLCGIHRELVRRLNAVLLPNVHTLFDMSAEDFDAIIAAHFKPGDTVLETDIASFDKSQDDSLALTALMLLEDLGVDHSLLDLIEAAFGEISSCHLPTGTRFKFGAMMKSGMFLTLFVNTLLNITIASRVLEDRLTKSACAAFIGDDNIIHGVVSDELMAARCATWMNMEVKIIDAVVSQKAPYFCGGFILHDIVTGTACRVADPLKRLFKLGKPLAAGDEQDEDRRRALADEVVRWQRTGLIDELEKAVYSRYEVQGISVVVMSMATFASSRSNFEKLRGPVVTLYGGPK
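Enzyme 150 nM, substrate 2.5 uM (both final); Tris-HCl 10 mM pH 8.0 + 0.01% Tween 20; cpd up to 25 uM, 7 pts; 15 min preinc., 1 h RT; fluorescence ex 525/em 598.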
CHIKV nsP2 cell = Secondary cell base assay for inhibitors of NSP2Pro Chikungunya virus (CHIKV); cell-based CHIKV nsP2 protease reporter assay; shares compounds with nsP2pro primary; AID 1964100, 2024; Potency, µM (top dose mostly 51.1 µM), inactives show at the highest dose activity change, negative = inhibition, usual class: inhibitors; actives 10% (n = 450); also: nearly all actives have a fitted effect of over 70% in size
CHIKV NSP2 FL = Selectivity profile for inhibitors of NSP2Pro chikungunya virus (CHIKV): Full length NSP2 enzyme counterscreen (CHIKV-NSP2); AID 1964101, 2024; shares compounds with nsP2pro primary; Full-length CHIKV NSP2 protease enzymatic counterscreen; Potency, µM (titrated, usually from 50.7 µM), for inactives: top-dose activity change, negative = inhibition, hits mostly inhibitors; actives 39% (n = 410); also: nearly all actives have a fitted effect of over 65% in size
Furin counter = Selectivity profile for inhibitors of NSP2Pro chikungunya virus (CHIKV): Human furin counterscreen; shares compounds with nsP2pro primary; Potency, µM (titrated, usually from 50.6 µM), for inactives: at the highest dose activity change, negative = inhibition, usual class: inhibitors; actives 6% (n = 410); AID 1964102, 2024; Recombinant human furin enzymatic counterscreen, fluorogenic substrate
nsP2 NS23 pep = Selectivity profile for inhibitors of NSP2Pro chikungunya virus (CHIKV): Endogenous NS2/3 peptide Counterscreen; shares compounds with nsP2pro primary; Purified CHIKV nsP2 protease, endogenous NS2/3 peptide cleavage; Potency, µM (titrated, usually from 51 µM), without a hit: at the top dose activity change, negative = inhibition, most hits filed as inhibitors; actives 34% (n = 410); AID 1964103, 2024; also: nearly all actives have a fitted effect of over 55% in size
Papain counter = Selectivity profile for inhibitors of NSP2Pro chikungunya virus (CHIKV): Papain Counterscreen; purified papain protease activity, enzymatic inhibition; actives 5% (n = 410); Potency, µM (highest dose often 51 µM), inactives show at the top dose activity change, negative = inhibition, hits mostly inhibitors; AID 1964104, 2024; shares compounds with nsP2pro primary
nsP2pro confirm = Confirmatory qHTS for inhibitors of NSP2Pro chikungunya virus (CHIKV) | shares compounds with nsP2pro primary | Potency, µM (highest dose often 25.5 µM), for the others: at the highest dose activity change, negative = inhibition, usual class: inhibitors | actives 43% (n = 410) | AID 1964105, 2024 | CHIKV nsP2 protease enzymatic activity, qHTS; also: nearly all actives have a fitted effect of over 75% in size
HCV NS3 counter = Selectivity profile for inhibitors of NSP2Pro chikungunya virus (CHIKV): NS34A-HCV Counterscreen; shares compounds with nsP2pro primary; HCV NS3/4A protease biochemical counterscreen; Potency, µM (top dose mostly 50.9 µM), most hits filed as inhibitors; actives 20% (n = 410); AID 1964106, 2024; also: nearly all actives have a fitted effect of over 55% in size
Starred values were filed as active, the others as inactive; i = inactive; ? = inconclusive; . = no result shown; ! = not active in a repeat; [ ] = dose if it differs, or a comment. Calls follow the shape of the full dose curve. % is scaled to controls: 0 for no effect and ±100 for the full control effect; potency is read from the fitted curve at half-maximal effect.

SMILES	nsP2pro primary	others
c1cncc(-c2ccc3ncnc(NCc4cccs4)c3c2)c1	i
CC[C@@H]1[C@@H]2CN(C(=O)[C@H](C(C)(C)C)NC(=O)O[C@@H]3C[C@H]3CCCCC(F)(F)c3nc4ccc(OC)cc4nc3O2)[C@@H]1C(=O)N[C@]1(C(=O)NS(=O)(=O)C2(C)CC2)C[C@H]1C(F)F	-7.2%
CC(=O)NCC(=O)N1[C@@H]2CC[C@H]1c1ccc(Nc3ncc(C(F)(F)F)c(NC4CCC4)n3)cc12	.	CHIKV nsP2 cell=-30.8%;CHIKV NSP2 FL=?;Furin counter=-8.2%;nsP2 NS23 pep=-13.2%;Papain counter=?;nsP2pro confirm=?;HCV NS3 counter=i
Cc1cccc(C(=O)N2CC(Oc3ccc(-c4noc(C5CCOCC5)n4)cc3)C2)c1	-3.0%
Cc1cc(F)ccc1NC(=O)CCC1CCCN(C(=O)CC2=CCCCC2)C1 (centres undefined)	-0.8%
CC(=O)Nc1ccc(S(=O)(=O)Nc2ccc([N+](=O)[O-])cc2)cc1	-6.0%
CCS(=O)(=O)N1CCN(c2ccc(Nc3ncc(C(N)=O)c(NC4CC4)n3)cc2)CC1	-10.9%
COc1ccccc1-c1cc(C(=O)NC2CC2)nn2cnnc12	i
C=C1/C(=C/C=C2\CCC[C@]3(C)[C@@H]([C@H](C)CCCC(O)(C(F)(F)F)C(F)(F)F)CC[C@@H]23)C[C@@H](O)C[C@@H]1O	7.0%
C/C=C1/[C@H](O[C@@H]2O[C@H](CO)[C@@H](O)[C@H](O)[C@H]2O)OC=C(C(=O)OC)[C@H]1CC(=O)O[C@@H]1O[C@H](CO)[C@@H](O)[C@H](O)[C@H]1O	-7.8%[10 µM]
Cc1cc(C)nc(NC(=S)N2CCN(c3cccc(C(=O)O)c3)CC2)c1	-18.4%
O=C(c1ccc2ncccc2c1)N1CC(n2ccnc2)C1	i
CCCCOc1ccc(C(=O)N2CCN(CCc3ccncc3)CC2)cc1	?	CHIKV nsP2 cell=24.2%
O=C(O)c1ccc2c(c1)C(=O)N([C@H](Cc1ccc([N+](=O)[O-])cc1)C(=O)O)C2=O	-7.0%
Cc1cccc(N2CCN(C(=S)Nc3cc(C)ccn3)CC2)c1	3.6%
CCS(=O)(=O)N1C[C@@H](C(=O)NCc2ccc(C)o2)[C@H](c2ccncc2)C1	-27.2%
CC(=O)c1c(O)cc2cccc3c2c1CC(C)(O)O3 (centres undefined)	76.2%
COC1(C[S@@](=O)c2ccccc2)CCN(CCc2c[nH]c3ccc(F)cc23)CC1	?	CHIKV nsP2 cell=49.4%;CHIKV NSP2 FL=-8.8%;Furin counter=-1.7%;nsP2 NS23 pep=-17.6%;Papain counter=-0.3%;nsP2pro confirm=-18.3%;HCV NS3 counter=i
O=C(C(c1ccccc1)c1ccccc1)N1CCN(CC(O)COc2cccc3ncccc23)CC1 (centres undefined)	1.4%
O=C1c2ccccc2NC(c2ccc(-c3ccc(-c4ccccc4)cc3)o2)N1O (centres undefined)	i
CCC[C@H](NC(=O)[C@@H]1[C@H]2CCC[C@H]2CN1C(=O)[C@@H](NC(=O)[C@@H](NC(=O)c1cnccn1)C1CCCCC1)C(C)(C)C)C(=O)C(=O)NC1CC1	3.94µM*!	CHIKV nsP2 cell=172.5%;CHIKV NSP2 FL=11.6µM*;Furin counter=-4.4%;nsP2 NS23 pep=?;Papain counter=0.0259µM*;nsP2pro confirm=3.57µM*;HCV NS3 counter=0.0517µM*
CCOCCCNC(=O)C(c1ccc(OC)cc1)N(Cc1cccs1)C(=O)CNC(C)=O (centres undefined)	-10.0%
CC1CC(=O)[C@]2(O)C(C(=O)OCCc3ccc(O)c(O)c3)=CO[C@@H](O[C@@H]3O[C@H](CO)[C@@H](O)[C@H](O)[C@H]3O)[C@H]12 (some centres undefined)	3.83µM*	CHIKV nsP2 cell=-6.4%[17.6 µM];CHIKV NSP2 FL=10.1%[17.3 µM];Furin counter=-7.4%[17.3 µM];nsP2 NS23 pep=-14.8%[17.2 µM];Papain counter=-0.7%[17.2 µM];nsP2pro confirm=?;HCV NS3 counter=4µM*
COc1cccc(S(=O)(=O)N2CC(Oc3ccccc3-c3noc(C)n3)C2)c1	i
O=C(C[C@H](CSc1ccccc1)C(=O)O)c1ccc(-c2ccc(Cl)cc2)cc1	-4.6%
SMILES	nsP2pro primary	others
COc1ncc(Nc2ncc([C@@H](C)N3CCN(S(C)(=O)=O)CC3)cc2-c2nc(C)nc(N)n2)cc1F	?	CHIKV nsP2 cell=112.9%;CHIKV NSP2 FL=0.0%;Furin counter=-16.9%;nsP2 NS23 pep=1.0%;Papain counter=?;nsP2pro confirm=-4.5%;HCV NS3 counter=i
CC(C)C1=CCC(C)(O)C(OC2OC(CO)C(O)C(O)C2O)C1 (centres undefined)	140.5%
Cc1cc(OCC(=O)N2CCN(CCc3ccncc3)CC2)ccc1Cl	-13.6%
Cc1ccc(OCCn2c(CCNC(=O)c3ccccc3Br)nc3ccccc32)cc1	-6.2%
CCNC(=O)N[C@@H]1C=C[C@@H](c2c(C)nn(-c3ccc(F)cc3)c2C)C1	1.5%[39.2 µM]
CCn1c(=O)c(-c2cc(NC(=O)Nc3ccccc3)c(F)cc2Br)cc2cnc(NC)cc21	-0.9%
CCOc1ccc(Cc2cc([C@@]34OC[C@@](CO)(O3)[C@@H](O)[C@H](O)[C@H]4O)ccc2Cl)cc1	-2.7%
COc1ccc(C(=O)N2CCC(c3ncc(C)n3C(C)C)C2)cc1 (centres undefined)	2.2%
Cc1ccc(NC(=O)CN2C(=O)N/C(=C\c3cccn3-c3ccc(C(=O)NS(C)(=O)=O)cc3)C2=O)cc1	i
Cc1ccc(NC(=O)N2C[C@@H]3C[C@H](C2)c2c(-c4cccs4)ccc(=O)n2C3)cc1	-2.5%[39.2 µM]
CO[C@H]1c2cc(C(C)C)c(O)c(O)c2[C@@]23CCCC(C)(C)C2[C@@H]1OC3=O (some centres undefined)	6.1µM*	CHIKV nsP2 cell=-19.1%[33.5 µM];CHIKV NSP2 FL=16µM*;Furin counter=-10.3%[33.5 µM];nsP2 NS23 pep=12.7µM*;Papain counter=?;nsP2pro confirm=5.54µM*;HCV NS3 counter=i
CC(=O)Nc1nc(C)c(S(=O)(=O)Nc2ccc(C(O)(C(F)(F)F)C(F)(F)F)cc2)s1	-20.6%
OC[C@H]1O[C@@H](OC/C=C/c2ccc(O)cc2)[C@H](O)[C@@H](O)[C@@H]1O	16.4%
NCCC(=O)N1CCC2(CC1)CN(C(=O)c1ccc(Cl)cc1)CCO2	7.94µM*	CHIKV nsP2 cell=-11.2%;CHIKV NSP2 FL=11.6µM*;Furin counter=10.8%;nsP2 NS23 pep=18.3µM*;Papain counter=-2.5%;nsP2pro confirm=8.96µM*;HCV NS3 counter=2.91µM*
O=C1C(Cl)=C(N2CCOCC2)C(=O)N1c1ccc(Cl)c(Cl)c1	?	CHIKV nsP2 cell=?;CHIKV NSP2 FL=?;Furin counter=-11.2%[17.3 µM];nsP2 NS23 pep=?;Papain counter=?;nsP2pro confirm=3.1µM*;HCV NS3 counter=i
C=C[C@]1(C)C[C@H](O)[C@H]2C(=C)C(=O)O[C@@H]2[C@H]1C(=C)CO	?	CHIKV nsP2 cell=?;CHIKV NSP2 FL=?;Furin counter=-3.7%;nsP2 NS23 pep=-23.1%;Papain counter=-9.9%;nsP2pro confirm=?;HCV NS3 counter=i
CCN(CC)C(=O)N[C@H]1C[C@@H]2c3cccc4[nH]cc(c34)C[C@H]2N(C)C1	22.4%

Assay outcomes (PubChem)
